Data: PubChem BioAssay (EPA / NIEHS)
Records with an inconclusive call do not appear. Calls of active or inactive are those of the source. How the source made its calls: active means hit-call score of the fitted dose curve at least 0.9, where 1 is the maximum; inconclusive means response in the unintended direction; inactive means score below 0.9.

How the values were obtained:
[1] = Tanguay_ZF_120hpf_SNOU_legacy: (Legacy) Oregon State University Tanguay Lab 120 Hour Post-fertilization zebrafish Assay for Snout Malformation (AID 2283637)
Procedure, shortened: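 Dechorionated zebrafish, individually housed from 6 hpf in covered, sealed wells at 28C with 0.64% DMSO vehicle, were examined at 120 hpf for snout malformation. Responses were binary and analysed positive-direction relative to DMSO.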

[2] = Tanguay_ZF_120hpf_OTIC_legacy: (Legacy) Oregon State University Tanguay Lab 120 Hour Post-fertilization zebrafish Assay for Otic Vesicle Malformation (AID 2283639)
Procedure, shortened: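 Binary scoring of otic vesicle defects at 120 hpf in zebrafish (Tropical 5D) held under static exposure at 28C, sealed and shaded, with final DMSO 0.64%. Embryos dying by 24 or 120 hpf excluded; fitted positively against DMSO.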

[3] = Tanguay_ZF_120hpf_PFIN_legacy: (Legacy) Oregon State University Tanguay Lab 120 Hour Post-fertilization zebrafish Assay for Pectoral Fin Malformation (AID 2283648);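 further: each larva judged yes or no for fin defect by brightfield with dead larvae skipped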
Procedure, shortened: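 Scoring of pectoral fin malformation was binary, made at 120 hpf on larvae exposed statically from 6 hpf after enzymatic chorion removal. Activity was fitted upward relative to DMSO controls at 0.64% (vol/vol).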

[4] = Tanguay_ZF_120hpf_CFIN_legacy: (Legacy) Oregon State University Tanguay Lab 120 Hour Post-fertilization zebrafish Assay for Caudal Fin Malformation (AID 2283649)
Procedure, shortened: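 Single dechorionated 5D wild-type embryos are dosed at 6 hpf (final DMSO 0.64%) and held statically at 28C. Caudal fin malformation is recorded as present or absent at 120 hpf under brightfield, excluding dead embryos.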

[5] = Tanguay_ZF_120hpf_PIG_legacy: (Legacy) Oregon State University Tanguay Lab 120 Hour Post-fertilization zebrafish Assay for Pigmentation Malformation (AID 2283650)
Procedure, shortened: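 Endpoint is incidence of abnormal pigmentation at 120 hpf in dechorionated 5D zebrafish exposed singly from 6 hpf at 28C, DMSO vehicle at 0.64%. Embryos dying by 24 or 120 hpf are excluded from scoring.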

[6] = Tanguay_ZF_120hpf_CIRC_legacy: (Legacy) Oregon State University Tanguay Lab 120 Hour Post-fertilization zebrafish Assay for Circulatory Malformation (AID 2283651)
Procedure, shortened: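 Binary circulatory malformation call at 120 hpf by brightfield imaging of zebrafish larvae; chorion removed at 4 hpf, static exposure from 6 hpf in sealed dark plates at 28C, final DMSO 0.64%; non-mortality endpoints skipped if embryo died.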

[7] = Tanguay_ZF_120hpf_SWIM_legacy: (Legacy) Oregon State University Tanguay Lab 120 Hour Post-fertilization zebrafish Assay for Swim Bladder Malformation (AID 2283654);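 further: swim bladder malformation in each larva scored yes or no under brightfield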
Procedure, shortened: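 Static waterborne exposure of single dechorionated Tropical 5D zebrafish embryos, 6–120 hpf, 28C, 0.64% DMSO final. Read-out: swim bladder malformation, present/absent, relative to DMSO negative control; trimethyltin chloride 5uM served as positive control.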

[8] = Tanguay_ZF_120hpf_NC_legacy: (Legacy) Oregon State University Tanguay Lab 120 Hour Post-fertilization zebrafish Assay for Notochord and Tail Malformation (AID 2283656)
Procedure, shortened: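 Binary scoring of notochord distortion by brightfield microscopy; embryos dying were not scored. Wild-type Tropical 5D embryos, chorion removed, exposed singly and statically from 6 to 120 hpf, 28C, sealed, 0.64% DMSO.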

[9] = Tanguay_ZF_120hpf_EYE_legacy: (Legacy) Oregon State University Tanguay Lab 120 Hour Post-fertilization zebrafish Assay for Eye Malformation (AID 2283636);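 further: binary presence or absence of eye malformation scored by brightfield in 120 hpf larvae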
Procedure, shortened: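 Static waterborne exposure of dechorionated zebrafish embryos (strain Tropical 5D), 6 to 120 hpf, sealed plates at 28C, 0.64% DMSO vehicle. Eye malformation is scored as a binary endpoint, with gain of signal analysed relative to DMSO.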

[10] = Tanguay_ZF_120hpf_JAW_legacy: (Legacy) Oregon State University Tanguay Lab 120 Hour Post-fertilization zebrafish Assay for Jaw Malformation (AID 2283638)
Procedure, shortened: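 Wild-type 5D embryos, chorion removed at 4 hpf, dosed singly from 6 hpf; 28C static, sealed, foil-covered, to 120 hpf. Endpoint: jaw defect yes/no (brightfield); mortality excludes scoring.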

[11] = Tanguay_ZF_120hpf_PE_legacy: (Legacy) Oregon State University Tanguay Lab 120 Hour Post-fertilization zebrafish Assay for Pericardial Edema (AID 2283640);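 on AC50: potency for increased incidence of pericardial edema versus DMSO baseline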
Procedure, shortened: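 Zebrafish larvae are exposed from early development to 120 hpf at 28C, with 0.64% DMSO final. Each surviving larva receives a yes/no pericardial edema call by brightfield imaging, analysed relative to the DMSO baseline.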

[12] = Tanguay_ZF_120hpf_BRAI_legacy: (Legacy) Oregon State University Tanguay Lab 120 Hour Post-fertilization zebrafish Assay for Brain Malformation (AID 2283641)
Procedure, shortened: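 Static exposure of staged wild-type embryos until 120 hpf, kept at 28C with light excluded and final DMSO of 0.64% (vol/vol). Presence or absence of brain malformation was noted under brightfield; mortality precluded scoring.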

[13] = tested on: Thyroperoxidase (TPO), gene 54314; assay: CCTE_Simmons_AUR_rTPO: CCTE's Amplex UltraRed Assay for Thyroperoxidase (TPO) Inhibition, Simmons Lab (AID 2283662);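 further: potency for loss of signal meaning inhibition of peroxidase activity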
Procedure, shortened: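 Rat thyroid microsomes (5 ug protein) were incubated with test compound (8 concentrations, 5 nM–87.5 uM final, 0.5% DMSO), 25 uM Amplex UltraRed and 300 uM H2O2 in 200 mM phosphate buffer for 30 min at 37C in the dark; fluorescence read at 544/590 nm.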

[14] = CCTE_Simmons_CellTiterGLO_HEK293T: Viability Assessment in CCTE's Assays for Thyroperoxidase (TPO) Inhibition, Simmons Lab (AID 2283665);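 on AC50: cells exposed to compound for 24 h before readout; actives reduce ATP signal below DMSO vehicle meaning cytotoxicity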
Procedure, shortened: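 Luciferase-coupled ATP content after 24 h exposure gives viability; 8-point series from 5 nM to 87.5 uM final in 0.5% DMSO. Human HEK293T cells, 1% FBS medium, three biological replicates, dichlone positive control.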

[15] = Tanguay_ZF_120hpf_SOMI_legacy: (Legacy) Oregon State University Tanguay Lab 120 Hour Post-fertilization zebrafish Assay for Somite Malformation (AID 2283647)
Procedure, shortened: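 Somitogenesis defects are recorded as binary calls in whole larvae at 120 hpf after continuous static chemical exposure starting at 6 hpf in dechorionated 5D embryos. DMSO serves as negative control and baseline.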

[16] = Tanguay_ZF_120hpf_TRUN_legacy: (Legacy) Oregon State University Tanguay Lab 120 Hour Post-fertilization zebrafish Assay for Truncated Body (AID 2283655)
Procedure, shortened: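 Single dechorionated zebrafish embryos received test chemical from 6 hpf in 0.64% DMSO, kept at 28C. At 120 hpf, brightfield inspection noted any truncated body.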

Measured: AC50

O=C1CCC(N2C(=O)c3ccccc3C2=O)C(=O)N1 (stereo not drawn)
inactive: [1] | [2] | [3] | [4] | [5] | [6] | [7] | [8]

CC(C)=CCC/C(C)=C\CO
inactive: [9] | [10] | [2] | [11] | [12] | [3] | [4] | [5] | [6] | [8] | [14]
active: [13] 8.64 µM

Cc1ccc(O)cc1
inactive: [1] | [10] | [2] | [11] | [12] | [3] | [5] | [6] | [8]

CCOC(=O)c1ccc(C2CCC(NC[C@H](O)COc3ccc(O)c(NS(C)(=O)=O)c3)CC2)cc1 (stereo partly drawn)
inactive: [1] | [2] | [11] | [12] | [15] | [3] | [4] | [8]
active: [13] 1.12 µM | [14] 18.3 µM

O=C(O)CCN(C1(C(=O)NO)CCCC1)S(=O)(=O)c1ccc(Oc2ccc(F)cc2)cc1
inactive: [9] | [1] | [10] | [12] | [15] | [3] | [4] | [6] | [7] | [8] | [14]
active: [13] 27.7 µM

CN(C)c1ccc(N=NS(=O)(=O)O)cc1
inactive: [1] | [10] | [2] | [11] | [15] | [5] | [6] | [7] | [16] | [8] | [14]
active: [13] 21.7 µM

CC(C)CC(C)(O)C#CC(C)(O)CC(C)C (stereo not drawn)
inactive: [9] | [10] | [2] | [11] | [12] | [8]

CC(O)CN(CCN(CC(C)O)CC(C)O)CC(C)O (stereo not drawn)
inactive: [9] | [1] | [2] | [11] | [12] | [15] | [3] | [4] | [5] | [6] | [7]

Cn1cnc([N+](=O)[O-])c1Sc1ncnc2nc[nH]c12
active: [13] 30.4 µM | [14] 1.09 µM
inactive: [1] | [10] | [2] | [15] | [4] | [6] | [8]

Cc1c(-c2cccnc2)c2ccccc2n1CCCCC(=O)O
inactive: [9] | [10] | [2] | [11] | [12] | [15] | [4] | [5] | [6] | [7]

On1ccccc1=S
inactive: [10] | [2] | [12] | [15] | [3] | [4] | [5] | [6] | [16] | [14]
active: [1] 0.206 µM | [11] 0.0293 µM | [7] 0.0615 µM | [8] 0.561 µM | [13] 17.5 µM

CCOCCO
inactive: [1] | [11] | [12] | [4] | [5] | [6] | [7] | [16] | [8]

COC(=O)CC(=O)OC
inactive: [1] | [10] | [2] | [12] | [15] | [3] | [6] | [7] | [8]

CCc1cc(SCc2sc(-c3ccc(C(F)(F)F)cc3)nc2CN2CCN(c3ccc(OC)cc3)CC2)ccc1OCC(=O)O
inactive: [9] | [1] | [10] | [11] | [12] | [15] | [4] | [5] | [6] | [7] | [16] | [8]

CCOCCOCCOCCO
inactive: [9] | [1] | [2] | [11] | [12] | [15] | [4] | [5] | [7] | [16] | [8]

COc1ccc(/C=C/S(=O)(=O)NC(=O)c2ccc(C)cc2Cl)cc1
inactive: [1] | [10] | [2] | [11] | [12] | [15] | [3] | [4] | [6] | [7] | [8]

CC1(C)C(=O)N(Br)C(=O)N1Br
inactive: [9] | [1] | [10] | [11] | [12] | [15] | [3] | [4] | [5] | [6] | [7] | [8]

COCCOCCOCCOC
inactive: [9] | [1] | [10] | [11] | [12] | [3] | [4] | [5] | [7] | [8]
